About 160 (0.33%) of roughly 48,000 compounds were called active. This is one part of a sample in which actives are shown more often than they occur.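 The calls were made as follows: active = survival measured by cellular ATP above 50% at 15 µg/ml in the first screen; inactive = the rest.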

We go through 89 molecules from PubChem BioAssay AID1010 (Sanford-Burnham Center for Chemical Genomics, 2008).

This test in a line: protection against thapsigargin ER stress killing – CSM14.1 cells, ATP luminescence, primary screen (AID 1010).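 Also: cell death triggered by about 15 µM thapsigargin; ATP read 24 h after thapsigargin was added; plate controls were thapsigargin with DMSO for no effect and DMSO without thapsigargin for full effect.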 The settings on record: CSM14.1 thapsigargin ER stress survival, hits give high values, screened at 15 µg/mL (by protocol).
On to `O=C1OC(c2ccc(NC(=O)C(F)(F)F)cc2)(c2ccc(NC(=O)C(F)(F)F)cc2)c2ccccc21`, for which the relative survival (cellular ATP) is 6.6% (inactive).

For the molecule `COc1ccc(C(=O)NC(N2CCCCC2)C(Cl)(Cl)Cl)cc1OC` (centres undefined), the relative survival (cellular ATP) was 3.6% (inactive). In the case of `Cc1c(OCC(=O)c2ccc(F)cc2)ccc2c3c(c(=O)oc12)CCCC3`, the relative survival (cellular ATP) was 0.4% (inactive). In the case of `COC(=O)C1=C(C)N=c2s/c(=C\c3ccc(N(C)C)cc3)c(=O)n2C1c1ccccc1Cl` (centres undefined), the relative survival (cellular ATP) is 0.6% (inactive). The figure for `COc1ccc(N2C(=O)c3ccc(C(=O)Nc4cccc(O)c4)cc3C2=O)cc1` is 2% (inactive); for `C=CCOc1cccc(/C=N/NS(=O)(=O)c2ccc(Cl)cc2)c1` it is 3.1% (inactive). Turning to `O=C(NCc1cccnc1)c1cnn2c(C(F)(F)F)cc(-c3cccs3)nc12`, the relative survival (cellular ATP) was 2.5% (inactive).

With `O=C(/C=C/c1ccccc1Cl)c1ccc(NC(=O)c2cccs2)cc1`, the relative survival (cellular ATP) was 1.3% (inactive). Regarding `N#Cc1ccc(/C=N/Nc2nc(-c3ccccc3)cs2)cc1`, the relative survival (cellular ATP) was 5.1% (inactive).

On to `Cc1ccc(N2C(=O)/C(=C/c3sccc3C)SC2=S)cc1`, for which the relative survival (cellular ATP) is 9.2% (inactive).

As for `Cc1ccccc1NC(=S)N1CCN(c2cccc(Cl)c2)CC1`, the relative survival (cellular ATP) is 6.6% (inactive). As to `COC(=O)C(C)NC(=O)CCC1CCCCC1` (centres undefined), the relative survival (cellular ATP) is 4.2% (inactive).

On to `CC(=O)Nc1ccccc1NC(=O)COc1ccc(C)cc1C`, for which the relative survival (cellular ATP) was 6.5% (inactive). As to `NC(=O)C1(N2CCCCC2)CCN(C(=S)Nc2ccc(Cl)cc2)CC1`, the relative survival (cellular ATP) is -1.2% (inactive).

`CCN(C(=O)c1ccccc1)c1ccccc1`: the relative survival (cellular ATP) was -4.6% (inactive).

As to `COC(=O)C1=C(C)NC2=C(C(=O)c3ccccc32)C1c1ccc(-c2ccc([N+](=O)[O-])cc2C)o1` (centres undefined), the relative survival (cellular ATP) was 7.6% (inactive).

`CCCOc1ccc(/C=C2\C(=O)NN(c3ccccc3)C2=O)cc1OC`: the relative survival (cellular ATP) is 4.3% (inactive). As to `CC(C)(C)CC(C)(C)NC(=O)CSc1nc2ccccc2[nH]1`, the relative survival (cellular ATP) was 12.7% (inactive).

For the molecule `CN(C1=NS(=O)(=O)c2ccccc21)c1ccccc1`, the relative survival (cellular ATP) is 3.5% (inactive). On to `NC(=O)c1ccccc1N=Cc1ccccc1[N+](=O)[O-]`, for which the relative survival (cellular ATP) is 1.7% (inactive). With `COc1ccccc1C(=O)NN1C(=O)/C(=C2/C(=O)N(CC(=O)O)c3ccccc32)SC1=S`, the relative survival (cellular ATP) is 25.3% (inactive). Consider `CCOc1ccc(-n2c(O)c(C=C3C=CC=N3)c(=O)[nH]c2=O)cc1`, for which the relative survival (cellular ATP) was 2.3% (inactive).

Take `COc1ccc(/C=C(/NC(=O)c2ccco2)C(=O)Nc2ccc(C(C)=O)cc2)cc1`: the relative survival (cellular ATP) was 2.4% (inactive).

As to `COc1ccc(C2C3=C(CC(C)(C)CC3=O)Nc3ccccc3N2C(=O)c2ccc(Cl)cc2)cc1OC` (centres undefined), the relative survival (cellular ATP) is 59.4% (active). The figure for `O=C1S/C(=C/c2ccc(-c3ccc(Cl)cc3Cl)o2)C(=O)N1c1ccccc1` is 7% (inactive); for `COC(=O)C(NC(=O)CCC1CCCCC1)C12CC3CC(CC(C3)C1)C2` (centres undefined) it is 13.9% (inactive); for `CCOc1cc(C2NC(=S)NC(C)=C2C(=O)Nc2ccccc2C)ccc1O` (centres undefined) it is -0.3% (inactive). Take `Cc1ccc(C(=O)Nc2ccc(NC(=O)c3ccccc3)cc2)cc1S(=O)(=O)N1CCOCC1`: the relative survival (cellular ATP) is 5% (inactive).

Regarding `COc1ccc(C2CC(c3cccs3)=NN2c2ccc(F)cc2)cc1OC` (centres undefined), the relative survival (cellular ATP) is 3.6% (inactive).

As for `CCCCc1ccc(/C=N/Nc2ccc([N+](=O)[O-])cc2)s1`, the relative survival (cellular ATP) is 5% (inactive). The figure for `COc1ccc(NC(=O)c2cccc(F)c2)cc1OC` is 24.8% (inactive); for `CCN(CC)c1ccc(Nc2nc(-c3sc(C)nc3C)cs2)cc1` it is 49.2% (inactive). For `Cc1cc(=O)oc2cc(OCC(=O)OCc3ccccc3)ccc12`, the relative survival (cellular ATP) was 1.2% (inactive). Consider `COc1cc(C2NC(=S)NC(C)=C2C(=O)Nc2ccccc2)ccc1O` (centres undefined), for which the relative survival (cellular ATP) is 3.8% (inactive).

With `COc1ccc(C2CC(=O)C3=C(C2)Nc2ccccc2NC3c2cc(F)ccc2F)cc1` (centres undefined), the relative survival (cellular ATP) is -0.8% (inactive). `O=c1[nH]c(=S)n(-c2cccc(Cl)c2)c(O)c1/C=C1/C=CC=N1`: the relative survival (cellular ATP) is 8.4% (inactive). As for `O=C(O)CCN1C(=O)/C(=C/c2ccc(-c3cc(Cl)ccc3Cl)o2)SC1=S`, the relative survival (cellular ATP) was 64% (active).

Consider `COc1cc2ccccc2cc1C(=O)Nc1ccccc1C`, for which the relative survival (cellular ATP) was -5.9% (inactive). Consider `O=C(Nc1nc(-c2ccc3ccccc3c2)cs1)c1ccc(Cl)cc1[N+](=O)[O-]`, for which the relative survival (cellular ATP) is 2% (inactive).

For the molecule `O=C(Nc1ccc(Br)cn1)c1cc2n(n1)C(C(F)(F)F)CC(c1cccs1)N2` (centres undefined), the relative survival (cellular ATP) was -3.5% (inactive). The figure for `O=C1C(=O)N(Cc2ccccc2)C(c2ccc(F)cc2)/C1=C(/O)c1ccccc1` (centres undefined) is 6.2% (inactive); for `NS(=O)(=O)c1cccc(C(=O)Nc2ccc([N+](=O)[O-])cc2)c1` it is 4.7% (inactive). Regarding `CCN1C(=O)/C(=C\c2ccc(OC)c([N+](=O)[O-])c2)C(C(=O)OC)=C1C`, the relative survival (cellular ATP) is 11.8% (inactive). Consider `Cc1c(C#N)c2nc3ccccc3n2c(=O)/c1=C\c1c(O)n(-c2ccc(Br)cc2)[nH]c1=O`, for which the relative survival (cellular ATP) was -1.2% (inactive).

Consider `CCN(CC)S(=O)(=O)c1ccc(NC(=O)c2ccc(OC)c(I)c2)cc1`, for which the relative survival (cellular ATP) is 0.8% (inactive). As to `O=S(=O)(O)c1cc(-n2nc3ccc4c(S(=O)(=O)O)cccc4c3n2)ccc1/C=C/c1ccccc1`, the relative survival (cellular ATP) was 6.1% (inactive). Take `COc1ccc(C2/C(=C(\O)c3ccc(Cl)cc3)C(=O)C(=O)N2CCCn2ccnc2)cc1` (centres undefined): the relative survival (cellular ATP) was 13% (inactive). Take `CN(C)c1cccc(C(=O)N2CCN(c3cccc(Cl)c3)CC2)c1`: the relative survival (cellular ATP) was -2.8% (inactive).

Turning to `CN1C(=O)C(=Cc2cc(Br)c(O)c(I)c2)C(=O)N(C)C1=O`, the relative survival (cellular ATP) was -1% (inactive).

For `COc1ccc(CCN2C(=O)CC(Cc3ccc(Cl)cc3)C2=O)cc1OC` (centres undefined), the relative survival (cellular ATP) was 10.7% (inactive).

Turning to `O=C(Nc1cccc(F)c1)c1sc2ccccc2c1Cl`, the relative survival (cellular ATP) is 1.2% (inactive). For the molecule `COCCCNC(=O)c1ccccc1C`, the relative survival (cellular ATP) is 0.6% (inactive).

Regarding `O=C(CCCN1C(=O)c2cccc3cccc(c23)C1=O)N1CCN(Cc2ccc3c(c2)OCO3)CC1`, the relative survival (cellular ATP) was 77.5% (active). Take `C/C(Cn1nnc([N+](=O)[O-])n1)=N/NC(=O)Cc1ccccc1`: the relative survival (cellular ATP) was -8.3% (inactive). The figure for `COc1ccccc1-n1cnc2cc(NC(=O)c3ccccc3)ccc21` is 97.4% (active); for `COc1ccc(Br)cc1-c1nc2nnc(C)n2[nH]1` it is 7.4% (inactive); for `CC1=NN(c2ccc(S(N)(=O)=O)cc2)C(=O)/C1=C\c1ccc(-c2cc([N+](=O)[O-])ccc2C)o1` it is -4.8% (inactive). As to `CCOC1CC(c2ccccc2)=NN1c1ccccc1` (centres undefined), the relative survival (cellular ATP) was 2.7% (inactive). In the case of `COC(=O)c1ccc(/C=C2\SC(=S)N(CCCC(=O)Nc3nccs3)C2=O)cc1`, the relative survival (cellular ATP) is -4% (inactive).

As for `Cc1ccc(C2=NNC(c3ccc(Cl)cc3Cl)S2)cc1` (centres undefined), the relative survival (cellular ATP) is -7.4% (inactive). Regarding `Cc1cc(OCC(=O)Nc2ccccc2C(N)=O)cc(C)c1Cl`, the relative survival (cellular ATP) was 2.7% (inactive). The figure for `COc1ccc(/C(O)=C2/C(=O)C(=O)N(CCCCCC(=O)O)C2c2ccccc2)cc1` (centres undefined) is 2.4% (inactive); for `COc1ccc(NC(=O)/C(C#N)=C/c2ccccc2[N+](=O)[O-])cc1` it is 2.4% (inactive). In the case of `Cc1cc(NC(=O)COC(=O)/C=C/c2ccc([N+](=O)[O-])cc2)no1`, the relative survival (cellular ATP) was 1.8% (inactive). Consider `Cc1[nH]n(-c2ccccc2)c(=O)c1C(c1ccc(C(F)(F)F)cc1)c1c(C)[nH]n(-c2ccccc2)c1=O`, for which the relative survival (cellular ATP) was 4.8% (inactive).

Consider `O=C(O)c1ccccc1C(=O)N1CCN(C(=O)c2ccccc2C(=O)O)CC1`, for which the relative survival (cellular ATP) is -0.9% (inactive). With `Cc1ccc([N+](=O)[O-])cc1NC(=O)C12CC3CC(CC(C3)C1)C2`, the relative survival (cellular ATP) was -1.4% (inactive). As to `COc1cc(C2Nc3ccc4ccccc4c3C3=C2C(=O)CC(C)(C)C3)c(Br)cc1O` (centres undefined), the relative survival (cellular ATP) is 1.3% (inactive). In the case of `CC(=O)N(C1=C(Cl)C(=O)c2ccccc2C1=O)c1cccc(Br)c1`, the relative survival (cellular ATP) was 11.1% (inactive). As for `COc1ccc(C2/C(=C(\O)c3ccc(F)cc3)C(=O)C(=O)N2c2nncs2)cc1` (centres undefined), the relative survival (cellular ATP) is -1.4% (inactive). Turning to `CCOc1cc(C=C2C(=O)c3ccccc3C2=O)ccc1OCc1ccc(Cl)cc1Cl`, the relative survival (cellular ATP) was 11.4% (inactive). For the molecule `COc1cc(/C=C2/NC(=S)NC2=O)ccc1OCc1ccccc1Cl`, the relative survival (cellular ATP) was 1.9% (inactive). Take `COc1cc(OC)cc(C(=O)Nc2ccc3nn(-c4ccc(F)cc4)nc3c2)c1`: the relative survival (cellular ATP) was 4% (inactive).

Consider `CCc1cccc(C)c1NC(=O)c1ccc(C)c([N+](=O)[O-])c1`, for which the relative survival (cellular ATP) was 0.4% (inactive). Turning to `CCCCOC(=O)C1=C(C)NC2=C(C(=O)CC(c3ccccc3)C2)C1c1ccc(O)c([N+](=O)[O-])c1` (centres undefined), the relative survival (cellular ATP) was 3.8% (inactive). With `NC(=O)c1c(NC(=O)c2ccc(Br)cc2)sc2c1CCCCCC2`, the relative survival (cellular ATP) was 3.1% (inactive). On to `Cc1ccc(-c2[nH]ncc2/C=N/NC(=O)c2ccc(Br)cc2)cc1`, for which the relative survival (cellular ATP) is 3.5% (inactive).

As to `CC(=O)c1c(-c2ccccc2)c2cc(C)ccc2[nH]c1=O`, the relative survival (cellular ATP) is -1.1% (inactive). Regarding `COc1cccc(OCCOc2ccc(/C=C3/SC(=S)NC3=O)cc2OC)c1`, the relative survival (cellular ATP) was 10.2% (inactive). As to `Cc1nn(C(=O)C23CC4CC(CC(C4)C2)C3)c(C)c1Sc1ccc([N+](=O)[O-])cc1`, the relative survival (cellular ATP) was 6.7% (inactive). Turning to `O=C(NCCC1=CCCCC1)c1cc(Cl)ccc1[N+](=O)[O-]`, the relative survival (cellular ATP) is 5.6% (inactive).

On to `CC(=O)Nc1ccc(NC(=O)c2ccccc2-c2ccccc2C(=O)O)cc1`, for which the relative survival (cellular ATP) is 7.5% (inactive).

Consider `COc1ccc(N2C(=O)/C(=C/c3cc(C)n(-c4ccc([N+](=O)[O-])cc4)c3C)C(=O)NC2=S)cc1`, for which the relative survival (cellular ATP) was -5.8% (inactive). The figure for `CCOc1ccc(N2C(=O)CC(NCc3cccnc3)C2=O)cc1` (centres undefined) is 5.5% (inactive); for `O=C1/C(=C/c2ccc(F)cc2)SC(=S)N1c1ccc(F)cc1` it is -1.4% (inactive). With `O=C1S/C(=C/c2ccccc2F)C(=O)N1CNc1ccccc1Br`, the relative survival (cellular ATP) is 2.5% (inactive). In the case of `COC(=O)C1=C(C)NC2=C(C(=O)CC(c3ccc(OC)c(OC)c3)C2)C1c1ccc(OC)c(OC)c1` (centres undefined), the relative survival (cellular ATP) is 8.8% (inactive). As for `CC(NC(=O)C(F)(Cl)C(F)(F)F)c1ccccc1` (centres undefined), the relative survival (cellular ATP) was -2.2% (inactive). Turning to `O=C(COc1ccccc1)Nc1cccc(NC(=O)c2ccco2)c1`, the relative survival (cellular ATP) was 9% (inactive).
